From PubChem BioAssay AID1159580 (chemical genetic matrix, 2015)
About 2,000 (36%) of roughly 5,500 compounds were called active. Not shown: some 18% with an inconclusive outcome. Rule as the data show it: active = normalized growth mostly below about 0.91 (no sharp cut-off); inconclusive = no clear call, values can overlap the other calls; inactive = mostly above about 0.92. This is one part of the list.

Test: chemical genetic growth profiling, strain panel (AID 1159580);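 also: tested at 20 µM; growth read once vehicle control cultures reached saturation at 30 °C; 1 = growth at the plate median or of vehicle wells; lower values mean less growth of the strain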
Conditions: growth OD

Measured: normalized growth

Oc1cccc2cccnc12
inactive: S. cerevisiae deletion strains, locus YLR113W, strain HOG1, active compounds read low 1.04 | S. cerevisiae deletion strains, locus YNL183C, strain NPR1, active compounds read low 0.919 | S. cerevisiae deletion strains, locus YOL012C, strain htz1 0.214 | S. cerevisiae deletion strains, locus YOR231W, strain MKK1, active compounds read low 0.916 | S. cerevisiae deletion strains, locus YPL256C, strain CLN2, active compounds read low 0.971
active: S. cerevisiae deletion strains, locus YKL009W, strain mrt4, active compounds read low 0.741 | S. cerevisiae deletion strains, locus YKL068W, active compounds read low 0.0531 | S. cerevisiae deletion strains, locus YKL085W, strain MDH1 (second series), active compounds read low 0.0521 | S. cerevisiae deletion strains, locus YKL085W, strain MDH1, active compounds read low 0.0521 | S. cerevisiae deletion strains, locus YKL160W, strain elf1, active compounds read low 0.0679 | S. cerevisiae deletion strains, locus YKL190W, strain CNB1, active compounds read low 0.0517 | S. cerevisiae deletion strains, locus YKR001C, strain vps1, active compounds read low 0.0622 | S. cerevisiae deletion strains, locus YKR026C, strain gcn3, active compounds read low 0.356 | S. cerevisiae deletion strains, locus YKR091W, strain srl3, active compounds read low 0.5 | S. cerevisiae deletion strains, locus YLL001W, strain dnm1, active compounds read low 0.0604 | S. cerevisiae deletion strains, locus YLL026W, active compounds read low 0.0573 | S. cerevisiae deletion strains, locus YLL041C, strain sdh2, active compounds read low 0.132 | S. cerevisiae deletion strains, locus YLR027C, strain aat2, active compounds read low 0.0569 | S. cerevisiae deletion strains, locus YLR039C, strain RIC1, active compounds read low 0.0939 | S. cerevisiae deletion strains, locus YLR058C, strain SHM2, active compounds read low 0.786 | S. cerevisiae deletion strains, locus YLR102C, strain apc9, active compounds read low 0.0613 | S. cerevisiae deletion strains, locus YLR221C, strain rsa3, active compounds read low 0.0643 | S. cerevisiae deletion strains, locus YLR258W, strain gsy2, active compounds read low 0.0623 | S. cerevisiae deletion strains, locus YLR262C, strain YPT6 (second series), active compounds read low 0.0792 | S. cerevisiae deletion strains, locus YLR262C, strain YPT6, active compounds read low 0.124 | S. cerevisiae deletion strains, locus YLR268W, strain sec22, active compounds read low 0.0693 | S. cerevisiae deletion strains, locus YLR320W, strain mms22, active compounds read low 0.0884 | S. cerevisiae deletion strains, locus YLR330W, strain CHS5, active compounds read low 0.0553 | S. cerevisiae deletion strains, locus YLR342W, strain FKS1 (second series), active compounds read low 0.0627 | S. cerevisiae deletion strains, locus YLR342W, strain FKS1, active compounds read low 0.0636 | S. cerevisiae deletion strains, locus YLR357W, strain rsc2, active compounds read low 0.117 | S. cerevisiae deletion strains, locus YLR370C, strain arc18, active compounds read low 0.0611 | S. cerevisiae deletion strains, locus YLR371W, strain rom2, active compounds read low 0.0611 | S. cerevisiae deletion strains, locus YLR384C, strain iki3, active compounds read low 0.0615 | S. cerevisiae deletion strains, locus YLR418C, strain cdc73, active compounds read low 0.0961 | S. cerevisiae deletion strains, locus YML016C, strain PPZ1, active compounds read low 0.0529 | S. cerevisiae deletion strains, locus YML032C, strain rad52, active compounds read low 0.385 | S. cerevisiae deletion strains, locus YML120C, strain ndi1, active compounds read low 0.0583 | S. cerevisiae deletion strains, locus YML124C, strain tub3, active compounds read low 0.0625 | S. cerevisiae deletion strains, locus YMR058W, strain fet3, active compounds read low 0.0576 | S. cerevisiae deletion strains, locus YMR078C, strain ctf18, active compounds read low 0.553 | S. cerevisiae deletion strains, locus YMR125W, strain sto1, active compounds read low 0.0733 | S. cerevisiae deletion strains, locus YMR129W, active compounds read low 0.0569 | S. cerevisiae deletion strains, locus YMR205C, strain PFK2, active compounds read low 0.214 | S. cerevisiae deletion strains, locus YMR223W, strain ubp8, active compounds read low 0.0625 | S. cerevisiae deletion strains, locus YMR231W, strain pep5, active compounds read low 0.0683 | S. cerevisiae deletion strains, locus YMR307W, strain GAS1, active compounds read low 0.108 | S. cerevisiae deletion strains, locus YNL067W, strain RPL9B, active compounds read low 0.0496 | S. cerevisiae deletion strains, locus YNL071W, strain lat1, active compounds read low 0.0618 | S. cerevisiae deletion strains, locus YNL209W, strain ssb2, active compounds read low 0.0612 | S. cerevisiae deletion strains, locus YNL233W, strain BNI4, active compounds read low 0.0522 | S. cerevisiae deletion strains, locus YNL248C, strain rpa49, active compounds read low 0.0751 | S. cerevisiae deletion strains, locus YNL250W, strain rad50, active compounds read low 0.0636 | S. cerevisiae deletion strains, locus YNL271C, strain bni1, active compounds read low 0.0611 | S. cerevisiae deletion strains, locus YNL298W, strain CLA4, active compounds read low 0.0629 | S. cerevisiae deletion strains, locus YNL307C, strain MCK1, active compounds read low 0.0661 | S. cerevisiae deletion strains, locus YNL322C, strain KRE1 (second series), active compounds read low 0.0706 | S. cerevisiae deletion strains, locus YNL322C, strain KRE1, active compounds read low 0.0518 | S. cerevisiae deletion strains, locus YNR049C, strain mso1, active compounds read low 0.0568 | S. cerevisiae deletion strains, locus YNR052C, strain pop2, active compounds read low 0.749 | S. cerevisiae deletion strains, locus YOL006C, strain TOP1, active compounds read low 0.113 | S. cerevisiae deletion strains, locus YOL147C, strain pex11, active compounds read low 0.127 | S. cerevisiae deletion strains, locus YOR001W, strain rrp6, active compounds read low 0.0671 | S. cerevisiae deletion strains, locus YOR061W, strain CKA2, active compounds read low 0.0507 | S. cerevisiae deletion strains, locus YOR069W, strain VPS5, active compounds read low 0.0519 | S. cerevisiae deletion strains, locus YOR070C, strain gyp1, active compounds read low 0.0577 | S. cerevisiae deletion strains, locus YOR080W, strain dia2, active compounds read low 0.0646 | S. cerevisiae deletion strains, locus YOR083W, strain WHI5, active compounds read low 0.167 | S. cerevisiae deletion strains, locus YOR106W, strain vam3, active compounds read low 0.0652 | S. cerevisiae deletion strains, locus YOR136W, strain idh2, active compounds read low 0.0689 | S. cerevisiae deletion strains, locus YOR144C, strain elg1, active compounds read low 0.712 | S. cerevisiae deletion strains, locus YOR184W, strain ser1, active compounds read low 0.0694 | S. cerevisiae deletion strains, locus YOR265W, strain rbl2, active compounds read low 0.0565 | S. cerevisiae deletion strains, locus YOR270C, strain vph1, active compounds read low 0.0934 | S. cerevisiae deletion strains, locus YOR290C, strain snf2, active compounds read low 0.0963 | S. cerevisiae deletion strains, locus YOR316C, strain cot1, active compounds read low 0.0587 | S. cerevisiae deletion strains, locus YPL051W, strain arl3, active compounds read low 0.063 | S. cerevisiae deletion strains, locus YPL055C, strain LGE1, active compounds read low 0.0702 | S. cerevisiae deletion strains, locus YPL078C, strain atp4, active compounds read low 0.0642 | S. cerevisiae deletion strains, locus YPL106C, strain sse1, active compounds read low 0.104 | S. cerevisiae deletion strains, locus YPL240C, strain hsp82, active compounds read low 0.112 | S. cerevisiae deletion strains, locus YPL241C, strain CIN2, active compounds read low 0.0551 | S. cerevisiae deletion strains, locus YPR119W, strain clb2, active compounds read low 0.0623 | S. cerevisiae deletion strains, locus YPR141C, strain kar3, active compounds read low 0.0649 | S. cerevisiae deletion strains, locus YPR163C, strain tif3, active compounds read low 0.0763 | S. cerevisiae deletion strains, locus YPR167C, strain met16, active compounds read low 0.0614 | S. cerevisiae deletion strains, strain wtn01, active compounds read low 0.0583 | S. cerevisiae strains, strain wild type, active compounds read low 0.0541
